In PubChem BioAssay (NCI):
Compounds without any hit were thinned out: in the full panel of roughly 83,000, 20% have a hit.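 Assay: single dose, 48 h. Readout: percent growth (0 = no net growth; negative = cell death). Active: <10.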 Calls of active or inactive are those of the source.

Tests used:
Test in all cases: NCI-60 one-dose screen, 48 h (100 = growth as untreated, 0 = no growth, -100 = all killed)
Details in all cases: 10 µM unless noted
DU-145 prostate = system: DU-145 prostate
K-562 leukemia = system: K-562 leukemia
MALME-3M melanoma = system: MALME-3M melanoma
MDA-MB-231 breast = system: MDA-MB-231 breast
RXF 393 renal = system: RXF 393 renal
SF-268 CNS = system: SF-268 CNS
SF-295 CNS = system: SF-295 CNS
SF-539 CNS = system: SF-539 CNS
UACC-257 melanoma = system: UACC-257 melanoma
M14 melanoma = system: M14 melanoma
HCT-15 colon = system: HCT-15 colon
HT29 colon = system: HT29 colon
SNB-75 CNS = system: SNB-75 CNS
SNB-19 CNS = system: SNB-19 CNS
U251 CNS = system: U251 CNS
PC-3 prostate = system: PC-3 prostate
UACC-62 melanoma = system: UACC-62 melanoma
LOX IMVI melanoma = system: LOX IMVI melanoma
SK-MEL-28 melanoma = system: SK-MEL-28 melanoma
SK-MEL-5 melanoma = system: SK-MEL-5 melanoma

Measured: growth

CCCNNC(=O)c1ccc(CNC(=O)/C=C/c2ccccc2)cc1
active: RXF 393 renal 1.56% [2.5 µM] | UACC-62 melanoma 7.16% [2.5 µM]
inactive: DU-145 prostate 37% [2.5 µM] | K-562 leukemia 15% [2.5 µM] | MALME-3M melanoma 30.1% [2.5 µM] | MDA-MB-231 breast 55.7% [2.5 µM] | SF-268 CNS 52.6% [2.5 µM] | SF-295 CNS 33.3% [2.5 µM] | SF-539 CNS 44.2% [2.5 µM] | UACC-257 melanoma 24.1% [2.5 µM] | M14 melanoma 29.9% [2.5 µM] | HCT-15 colon 50.4% [2.5 µM] | HT29 colon 10.8% [2.5 µM] | SNB-75 CNS 71.7% [2.5 µM] | SNB-19 CNS 54.5% [2.5 µM] | U251 CNS 37.7% [2.5 µM] | PC-3 prostate 43% [2.5 µM] | LOX IMVI melanoma 21.6% [2.5 µM] | SK-MEL-28 melanoma 36% [2.5 µM]

C#CCOc1cc(/C=N/Nc2nc(-c3ccc(OC)cc3)cs2)ccc1O
inactive: DU-145 prostate 95.7% | K-562 leukemia 59.1% | MALME-3M melanoma 86.1% | MDA-MB-231 breast 96.5% | RXF 393 renal 107% | SF-268 CNS 94.3% | SF-295 CNS 84.1% | SF-539 CNS 93% | UACC-257 melanoma 93.2% | M14 melanoma 94.2% | HCT-15 colon 83.1% | HT29 colon 92.6% | SNB-75 CNS 95.5% | SNB-19 CNS 91.9% | U251 CNS 83.8% | PC-3 prostate 82.2% | UACC-62 melanoma 70.8% | LOX IMVI melanoma 90.9% | SK-MEL-28 melanoma 97.8%

COC(=O)c1nc(-c2ccccc2)oc1S(=O)(=O)NCC(c1ccc(Cl)cc1)N1CCCCC1 (stereo unspecified)
active: K-562 leukemia 9.15%
inactive: DU-145 prostate 97.9% | MALME-3M melanoma 99.1% | MDA-MB-231 breast 72.2% | RXF 393 renal 82.7% | SF-268 CNS 82.5% | SF-295 CNS 102% | SF-539 CNS 88.1% | UACC-257 melanoma 88% | M14 melanoma 38% | HCT-15 colon 49.1% | HT29 colon 45.8% | SNB-75 CNS 79% | SNB-19 CNS 81.1% | U251 CNS 59.6% | PC-3 prostate 58.3% | SK-MEL-5 melanoma 86% | UACC-62 melanoma 85.5% | SK-MEL-28 melanoma 99.7%

CCc1ccc(Cc2cnc(NC(=O)c3cc(C)oc3C)s2)cc1
active: SNB-75 CNS -4.36%
inactive: DU-145 prostate 60.2% | K-562 leukemia 14.6% | MALME-3M melanoma 56% | MDA-MB-231 breast 57.8% | RXF 393 renal 15.4% | SF-268 CNS 48.6% | SF-295 CNS 31.8% | SF-539 CNS 31.2% | UACC-257 melanoma 52.1% | M14 melanoma 21.4% | HCT-15 colon 24.3% | HT29 colon 10.8% | SNB-19 CNS 37.1% | U251 CNS 33.3% | PC-3 prostate 37.7% | UACC-62 melanoma 25.3% | LOX IMVI melanoma 41.3% | SK-MEL-28 melanoma 59.5%
